# PubChem BioAssay (EPA / NIEHS)
# Records with an inconclusive call do not appear. Calls of active or inactive are those of the source. How the source made its calls: active means hit-call score of the fitted dose curve at least 0.9, where 1 is the maximum; inconclusive means response in the unintended direction; inactive means score below 0.9.
# Assays:
# [1] = target: human Aurora Kinase A - serine/threonine-protein Kinase 6 (AurA), AURKA (gene 6790) (UniProt O14965); experiment: NVS_ENZ_hAurA: NovaScreen (NVS) Enzymatic Assay for human Aurora Kinase A - serine/threonine-protein Kinase 6 (AurA) (AID 2283142)
# Method in brief: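 Recombinant human AurA activity read by fluorescence after mobility-shift separation of product from substrate; 1 hour incubation. Chemicals first run in duplicate at 25 uM, then concentration series to 50 uM if over threshold; fitted relative to DMSO.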
# [2] = target: human Epidermal Growth Factor Receptor (EGFR), EGFR (gene 1956) (UniProt P00533); experiment: NVS_ENZ_hEGFR: NovaScreen (NVS) Enzymatic Assay for human Epidermal Growth Factor Receptor (EGFR) (AID 2283151)
# Chain of human Epidermal Growth Factor Receptor (EGFR), EGFR (gene 1956) (P00533 whole entry, looked up): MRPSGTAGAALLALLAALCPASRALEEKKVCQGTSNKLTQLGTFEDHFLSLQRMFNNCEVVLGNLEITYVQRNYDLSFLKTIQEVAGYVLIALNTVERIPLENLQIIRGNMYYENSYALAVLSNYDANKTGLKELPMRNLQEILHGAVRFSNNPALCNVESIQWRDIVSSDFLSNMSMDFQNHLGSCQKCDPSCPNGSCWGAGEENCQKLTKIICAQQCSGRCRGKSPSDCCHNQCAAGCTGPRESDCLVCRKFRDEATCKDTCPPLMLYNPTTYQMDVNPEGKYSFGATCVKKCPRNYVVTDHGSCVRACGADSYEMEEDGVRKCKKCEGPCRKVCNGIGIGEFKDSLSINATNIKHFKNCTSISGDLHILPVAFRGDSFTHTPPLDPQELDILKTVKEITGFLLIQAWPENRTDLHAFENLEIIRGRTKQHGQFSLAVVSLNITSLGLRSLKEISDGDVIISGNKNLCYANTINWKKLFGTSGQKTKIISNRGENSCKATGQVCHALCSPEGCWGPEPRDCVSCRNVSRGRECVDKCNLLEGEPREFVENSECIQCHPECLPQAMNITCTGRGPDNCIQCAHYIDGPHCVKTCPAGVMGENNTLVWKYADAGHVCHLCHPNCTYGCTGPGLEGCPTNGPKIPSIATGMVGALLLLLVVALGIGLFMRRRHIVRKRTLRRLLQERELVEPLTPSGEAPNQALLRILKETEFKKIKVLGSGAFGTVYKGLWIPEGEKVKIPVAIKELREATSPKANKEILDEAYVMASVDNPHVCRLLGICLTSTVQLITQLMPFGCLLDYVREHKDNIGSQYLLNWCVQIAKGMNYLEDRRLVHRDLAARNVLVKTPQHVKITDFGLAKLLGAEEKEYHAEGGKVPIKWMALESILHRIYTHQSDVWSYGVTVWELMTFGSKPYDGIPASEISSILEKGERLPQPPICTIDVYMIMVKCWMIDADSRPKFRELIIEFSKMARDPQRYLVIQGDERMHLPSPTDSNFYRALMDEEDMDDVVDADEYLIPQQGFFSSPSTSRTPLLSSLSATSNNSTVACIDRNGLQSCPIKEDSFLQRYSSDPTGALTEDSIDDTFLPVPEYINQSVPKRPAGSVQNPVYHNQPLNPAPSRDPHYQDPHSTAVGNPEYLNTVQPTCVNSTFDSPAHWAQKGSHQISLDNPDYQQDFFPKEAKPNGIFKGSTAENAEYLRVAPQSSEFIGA
# Method in brief: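 Cell-free kinase assay, fluorescence plus electrophoretic mobility shift separating substrate and product, read 1 hour after dosing; loss of signal vs DMSO. Duplicate screen at 25 uM, then concentration-response to 50 uM.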
# [3] = target: human p21 Activated Kinase 4 (PAK4), PAK4 (gene 10298) (UniProt O96013); experiment: NVS_ENZ_hPAK4: NovaScreen (NVS) Enzymatic Assay for human p21 Activated Kinase 4 (PAK4) (AID 2283189)
# Method in brief: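 Extracted PAK4 enzyme activity read by fluorescence with mobility-shift separation 1 h after chemical addition. Duplicate single-concentration screen at 25 uM, DMSO as negative control.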
# PPP2CA (gene 5515) = PPP2CA (gene 5515) (UniProt P67775); experiment: NVS_ENZ_hPPP2CA: NovaScreen (NVS) Enzymatic Assay for human Protein Phosphatase 2 Aatalytic subunit Alpha (PPP2CA) (AID 2283199)
# Chain of PPP2CA (gene 5515) (P67775 whole entry, looked up): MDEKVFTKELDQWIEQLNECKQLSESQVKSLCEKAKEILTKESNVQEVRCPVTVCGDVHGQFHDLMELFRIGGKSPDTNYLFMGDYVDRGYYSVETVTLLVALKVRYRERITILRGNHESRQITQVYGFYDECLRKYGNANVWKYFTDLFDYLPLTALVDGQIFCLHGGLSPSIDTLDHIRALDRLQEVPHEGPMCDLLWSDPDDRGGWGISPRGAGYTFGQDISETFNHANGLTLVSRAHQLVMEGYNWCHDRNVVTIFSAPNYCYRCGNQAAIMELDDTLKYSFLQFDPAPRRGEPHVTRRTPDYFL
# Method in brief: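 Cell-free phosphatase activity: fluorescent substrate turnover by recombinant human enzyme, resolved by mobility shift at 1.33 h. Compounds passing the 25 uM duplicate primary screen were rerun in singleton series with a 50 uM top concentration.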
# [4] = target: human Phosphatase and Tensin Homolog (PTEN), PTEN (gene 5728) (UniProt P60484); experiment: NVS_ENZ_hPTEN: NovaScreen (NVS) Enzymatic Assay for human Phosphatase and Tensin Homolog (PTEN) (AID 2283203)
# Chain of human Phosphatase and Tensin Homolog (PTEN), PTEN (gene 5728) (P60484 whole entry, looked up): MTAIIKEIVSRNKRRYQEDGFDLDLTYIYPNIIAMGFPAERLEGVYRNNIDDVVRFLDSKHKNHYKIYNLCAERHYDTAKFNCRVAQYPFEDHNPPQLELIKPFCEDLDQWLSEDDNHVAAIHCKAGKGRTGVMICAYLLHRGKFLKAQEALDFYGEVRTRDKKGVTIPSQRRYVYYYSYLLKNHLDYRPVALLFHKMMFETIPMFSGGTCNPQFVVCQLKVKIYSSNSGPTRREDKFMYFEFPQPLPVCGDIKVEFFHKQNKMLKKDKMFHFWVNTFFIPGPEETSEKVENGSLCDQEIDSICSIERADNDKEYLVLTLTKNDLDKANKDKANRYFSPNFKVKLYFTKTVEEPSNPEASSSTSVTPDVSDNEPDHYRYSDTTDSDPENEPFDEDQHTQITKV
# Method in brief: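 Loss of fluorescent product signal after mobility-shift separation reports PTEN activity, recombinant human enzyme, 1 h after compound addition. Single 25 uM duplicate screen, then concentration-response on actives; DMSO baseline.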
# [5] = target: human Protein Tyrosine Phosphatase Non-receptor Type 2 (PTPN2), PTPN2 (gene 5771) (UniProt P17706); experiment: NVS_ENZ_hPTPN2: NovaScreen (NVS) Enzymatic Assay for human Protein Tyrosine Phosphatase Non-receptor Type 2 (PTPN2) (AID 2283207)
# Chain of human Protein Tyrosine Phosphatase Non-receptor Type 2 (PTPN2), PTPN2 (gene 5771) (P17706 whole entry, looked up): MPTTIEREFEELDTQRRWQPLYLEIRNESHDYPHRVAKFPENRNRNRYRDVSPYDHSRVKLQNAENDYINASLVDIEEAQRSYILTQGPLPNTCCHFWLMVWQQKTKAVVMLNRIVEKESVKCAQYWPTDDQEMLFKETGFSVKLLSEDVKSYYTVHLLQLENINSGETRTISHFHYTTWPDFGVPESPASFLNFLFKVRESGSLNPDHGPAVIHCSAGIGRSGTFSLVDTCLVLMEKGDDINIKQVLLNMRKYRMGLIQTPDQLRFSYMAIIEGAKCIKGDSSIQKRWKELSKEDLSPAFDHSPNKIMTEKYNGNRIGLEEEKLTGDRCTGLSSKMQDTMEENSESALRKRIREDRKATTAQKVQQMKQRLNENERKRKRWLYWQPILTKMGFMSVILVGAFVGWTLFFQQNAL
# Method in brief: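 Activity measured as fluorescence after mobility-shift separation of substrate and product, 1 h after compound. Duplicate single-point 25 uM primary testing, concentration series for actives; inhibition scored as signal loss relative to DMSO baseline.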
# [6] = target: human Raf-1 Proto-Oncogene, serine/threonine Kinase (RAF1), RAF1 (gene 5894) (UniProt P04049); experiment: NVS_ENZ_hRAF1: NovaScreen (NVS) Enzymatic Assay for human Raf-1 Proto-Oncogene, serine/threonine Kinase (RAF1) (AID 2283216)
# Chain of human Raf-1 Proto-Oncogene, serine/threonine Kinase (RAF1), RAF1 (gene 5894) (P04049 whole entry, looked up): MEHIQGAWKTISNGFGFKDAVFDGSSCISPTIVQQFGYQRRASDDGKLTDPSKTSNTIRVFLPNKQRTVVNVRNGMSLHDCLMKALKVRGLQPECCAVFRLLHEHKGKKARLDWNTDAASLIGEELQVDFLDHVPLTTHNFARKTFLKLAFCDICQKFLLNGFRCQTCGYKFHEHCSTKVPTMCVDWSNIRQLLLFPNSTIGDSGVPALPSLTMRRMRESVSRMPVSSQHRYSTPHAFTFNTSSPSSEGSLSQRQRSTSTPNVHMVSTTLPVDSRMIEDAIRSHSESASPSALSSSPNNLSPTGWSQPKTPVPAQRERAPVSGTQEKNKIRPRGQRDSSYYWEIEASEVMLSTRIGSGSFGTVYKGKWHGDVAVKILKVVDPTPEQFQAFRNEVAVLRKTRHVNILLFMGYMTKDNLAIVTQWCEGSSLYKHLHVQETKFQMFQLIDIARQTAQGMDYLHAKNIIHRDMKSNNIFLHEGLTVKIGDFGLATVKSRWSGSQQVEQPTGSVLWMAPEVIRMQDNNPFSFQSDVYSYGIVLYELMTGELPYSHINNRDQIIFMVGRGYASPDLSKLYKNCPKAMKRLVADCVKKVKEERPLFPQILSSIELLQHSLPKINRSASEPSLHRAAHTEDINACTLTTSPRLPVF
# Method in brief: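 Single-point screening at 25 uM (duplicate), followed by singleton concentration-response to 50 uM maximum for chemicals exceeding threshold. Enzyme activity from fluorescent substrate-product mobility-shift separation after 1 h, relative to DMSO.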
# [7] = target: rat Corticotropin Releasing Factor Receptor (CRF), Crhr1 (gene 58959) (UniProt P35353); experiment: NVS_GPCR_rCRF: NovaScreen (NVS) G Protein-Coupled Receptor Assay for rat Corticotropin Releasing Factor Receptor (CRF) (AID 2283300)
# Method in brief: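 Single-concentration (25 uM, duplicate) radioligand binding on rat cortical membrane preparations, counted by scintillation after 2 h. Activity scored as signal loss relative to DMSO negative control.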
# [8] = target: human Ephrin type-B Receptor 2 (EphB2), EPHB2 (gene 2048) (UniProt P29323); experiment: NVS_ENZ_hEphB2: NovaScreen (NVS) Enzymatic Assay for human Ephrin type-B Receptor 2 (EphB2) (AID 2283156)
# Method in brief: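 Compounds were first tested in duplicate at 25 uM, with hits rerun singly in concentration series up to 50 uM. Enzyme activity on fluorescent substrate was read at 1 h by mobility-shift separation, scored as signal loss relative to DMSO.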
# [9] = target: human Fibroblast Growth Factor Receptor 1 (FGFR1), FGFR1 (gene 2260) (UniProt P11362); experiment: NVS_ENZ_hFGFR1: NovaScreen (NVS) Enzymatic Assay for human Fibroblast Growth Factor Receptor 1 (FGFR1) (AID 2283159);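 on AC50: hits lower the signal so potencies describe inhibitors of the kinase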
# Method in brief: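 Cell-free recombinant kinase with fluorescent substrate, product separated by electrophoretic mobility shift; read 1 hour after dosing, loss of signal relative to DMSO. Initial screen in duplicate at 25 uM, actives followed in concentration series.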
# [10] = target: human Tyrosine Protein Kinase Receptor Tie-2 (Tie2), TEK (gene 7010) (UniProt Q02763); experiment: NVS_ENZ_hTie2: NovaScreen (NVS) Enzymatic Assay for human Tyrosine Protein Kinase Receptor Tie-2 (Tie2) (AID 2283225)
# Chain of human Tyrosine Protein Kinase Receptor Tie-2 (Tie2), TEK (gene 7010) (Q02763 whole entry, looked up): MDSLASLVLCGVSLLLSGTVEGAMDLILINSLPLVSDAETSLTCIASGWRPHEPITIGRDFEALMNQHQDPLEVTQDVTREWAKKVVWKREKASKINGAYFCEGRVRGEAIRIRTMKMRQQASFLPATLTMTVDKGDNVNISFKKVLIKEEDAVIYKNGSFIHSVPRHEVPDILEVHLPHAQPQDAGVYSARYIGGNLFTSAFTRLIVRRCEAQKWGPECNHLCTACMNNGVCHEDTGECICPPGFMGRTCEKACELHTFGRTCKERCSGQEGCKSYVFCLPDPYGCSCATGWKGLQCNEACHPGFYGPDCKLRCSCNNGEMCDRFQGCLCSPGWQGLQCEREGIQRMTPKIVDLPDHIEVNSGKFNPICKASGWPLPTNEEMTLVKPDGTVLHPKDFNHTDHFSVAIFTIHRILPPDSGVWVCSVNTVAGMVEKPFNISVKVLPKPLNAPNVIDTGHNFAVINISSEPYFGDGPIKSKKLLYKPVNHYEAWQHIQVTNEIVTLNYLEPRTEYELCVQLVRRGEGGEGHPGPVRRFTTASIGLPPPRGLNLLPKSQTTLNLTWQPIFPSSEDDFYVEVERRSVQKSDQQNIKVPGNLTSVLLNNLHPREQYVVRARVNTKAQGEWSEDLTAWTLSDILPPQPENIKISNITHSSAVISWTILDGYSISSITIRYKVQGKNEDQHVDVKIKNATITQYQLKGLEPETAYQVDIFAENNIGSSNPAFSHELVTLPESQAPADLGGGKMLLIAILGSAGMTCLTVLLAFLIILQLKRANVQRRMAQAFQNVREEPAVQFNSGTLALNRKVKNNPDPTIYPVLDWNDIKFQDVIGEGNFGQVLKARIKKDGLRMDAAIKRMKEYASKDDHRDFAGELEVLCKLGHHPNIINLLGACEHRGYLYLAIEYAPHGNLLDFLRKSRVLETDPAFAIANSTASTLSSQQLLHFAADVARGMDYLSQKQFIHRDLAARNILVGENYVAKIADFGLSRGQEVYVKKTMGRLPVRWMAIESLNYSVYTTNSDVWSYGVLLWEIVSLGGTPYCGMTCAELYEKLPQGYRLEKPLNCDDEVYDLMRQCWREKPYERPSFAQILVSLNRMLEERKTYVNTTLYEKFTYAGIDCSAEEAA
# Method in brief: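 Substrate and product were separated by mobility shift and detected by fluorescence after a 1-hour reaction with recombinant Tie2. Chemicals passing a 25 uM single-point screen were titrated to a maximum of 50 uM. Results were normalized to DMSO baseline.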
# [11] = target: bovine Gamma-Aminobutyric Acid Type A Receptor BDZ, alpha 1 site (GABARa1), GABRA1 (gene 780973) (UniProt P08219); experiment: NVS_LGIC_bGABARa1: NovaScreen (NVS) Ligand-Gated Ion Channel Assay for bovine Gamma-Aminobutyric Acid Type A Receptor BDZ, alpha 1 site (GABARa1) (AID 2283321)
# Method in brief: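 Bovine cortex membrane preparation, benzodiazepine site on GABA-A alpha1; specific radioligand displacement read after 0.75 h by filtration and scintillation. Screen at 25 uM, then singleton titrations up to 50 uM; DMSO baseline.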
# [12] = target: Protein deacetylase HDAC6 (Homo sapiens) (UniProt Q9UBN7); experiment: NVS_ENZ_hHDAC6: NovaScreen (NVS) Enzymatic Assay for human Histone Deacetylase 6 (HDAC6) (AID 2283164)
# Method in brief: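 Concentration-response runs up to 50 uM followed a duplicate 25 uM single-point screen. Deacetylase activity of recombinant human HDAC6 read by fluorescence after 1 h, with mobility-shift separation of substrate and product; DMSO as baseline.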
# [13] = target: rat Gamma-Aminobutyric Acid Type A Receptor BDZ, alpha 6 site (GABARa6), Gabra6 (gene 29708) (UniProt P30191); experiment: NVS_LGIC_rGABARa6: NovaScreen (NVS) Ligand-Gated Ion Channel Assay for rat Gamma-Aminobutyric Acid Type A Receptor BDZ, alpha 6 site (GABARa6) (AID 2283339)
# Method in brief: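 Actives from a 25 uM duplicate screen were retested in concentration series (max 50 uM). Specific radioligand displacement from rat cerebellar membranes was counted by filter-based scintillation at 1 h; DMSO served as baseline.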
# [14] = target: human Ephrin type-A Receptor 2 (EphA2), EPHA2 (gene 1969) (UniProt P29317); experiment: NVS_ENZ_hEphA2: NovaScreen (NVS) Enzymatic Assay for human Ephrin type-A Receptor 2 (EphA2) (AID 2283155)
# Method in brief: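 Enzyme activity of recombinant EphA2 read by fluorescence after mobility-shift separation, 1 h after dosing. Chemicals first tested at 25 uM (duplicate); those passing threshold run as concentration series, top 50 uM, single replicate, relative to DMSO.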
# [15] = target: human Mitogen-Activated Protein Kinase 1 (MAPK 1), MAPK1 (gene 5594) (UniProt P28482); experiment: NVS_ENZ_hMAPK1: NovaScreen (NVS) Enzymatic Assay for human Mitogen-Activated Protein Kinase 1 (MAPK 1) (AID 2283175)
# Chain of human Mitogen-Activated Protein Kinase 1 (MAPK 1), MAPK1 (gene 5594) (P28482 whole entry, looked up): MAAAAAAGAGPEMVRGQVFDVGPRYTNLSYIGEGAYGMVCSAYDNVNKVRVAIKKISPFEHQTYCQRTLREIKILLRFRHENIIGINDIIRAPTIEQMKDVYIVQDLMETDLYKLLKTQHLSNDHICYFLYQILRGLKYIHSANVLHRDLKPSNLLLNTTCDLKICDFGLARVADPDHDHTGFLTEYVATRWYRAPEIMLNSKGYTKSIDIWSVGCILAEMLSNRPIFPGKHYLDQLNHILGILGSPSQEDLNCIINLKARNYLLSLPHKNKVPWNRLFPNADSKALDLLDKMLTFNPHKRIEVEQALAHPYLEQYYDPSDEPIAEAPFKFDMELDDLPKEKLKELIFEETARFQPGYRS
# Method in brief: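 Cell-free recombinant human MAPK1 enzymatic assay, fluorescence/electrophoretic mobility shift read at 1 h; loss of signal vs DMSO. Primary screen in duplicate at 25 uM; actives (e.g. ≥30% inhibition) run as concentration-response up to 50 uM.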
# [16] = target: human NIMA (Never In Mitosis Gene A)-Related Kinase 2 (NEK2), NEK2 (gene 4751) (UniProt P51955); experiment: NVS_ENZ_hNEK2: NovaScreen (NVS) Enzymatic Assay for human NIMA (Never In Mitosis Gene A)-Related Kinase 2 (NEK2) (AID 2283188)
# Method in brief: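 Compounds were first screened in duplicate at 25 uM, with actives followed up in concentration series. Recombinant NEK2 activity, cell-free, was read 1 h after dosing by fluorescence intensity after mobility-shift separation. Signal loss was scored against DMSO.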
# [17] = target: human Caspase 10 (CASP10), CASP10 (gene 843) (UniProt Q92851); experiment: NVS_ENZ_hCASP10: NovaScreen (NVS) Enzymatic Assay for human Caspase 10 (CASP10) (AID 2283133)
# Chain of human Caspase 10 (CASP10), CASP10 (gene 843) (Q92851 whole entry, looked up): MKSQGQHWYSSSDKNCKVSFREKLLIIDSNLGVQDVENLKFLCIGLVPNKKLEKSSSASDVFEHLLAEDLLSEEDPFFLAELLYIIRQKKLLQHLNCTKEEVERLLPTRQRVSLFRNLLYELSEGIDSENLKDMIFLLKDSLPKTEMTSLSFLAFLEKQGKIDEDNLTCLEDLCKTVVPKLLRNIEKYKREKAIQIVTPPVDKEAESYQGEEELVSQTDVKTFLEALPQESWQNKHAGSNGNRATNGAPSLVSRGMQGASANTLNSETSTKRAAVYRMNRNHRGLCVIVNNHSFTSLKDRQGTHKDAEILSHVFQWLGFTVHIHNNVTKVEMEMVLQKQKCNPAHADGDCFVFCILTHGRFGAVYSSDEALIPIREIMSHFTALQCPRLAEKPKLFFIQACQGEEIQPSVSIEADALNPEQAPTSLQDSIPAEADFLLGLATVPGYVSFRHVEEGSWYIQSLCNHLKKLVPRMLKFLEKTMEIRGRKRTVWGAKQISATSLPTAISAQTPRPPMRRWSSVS
# Method in brief: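 Fluorescence-intensity enzyme read-out of E. coli-expressed CASP10 activity, 1 h after compound. Single-point duplicates at 25 uM preceded concentration-response testing (top 50 uM) of hits; inhibition expressed as signal loss versus DMSO.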
# [18] = target: Norway rat Vesicular Monoamine Transporter (VMAT2), neurotransmitter transporter, Slc18a2 (gene 25549) (UniProt Q01827); experiment: NVS_TR_rVMAT2: NovaScreen (NVS) Transporter Assay for Norway rat Vesicular Monoamine Transporter (VMAT2), neurotransmitter transporter (AID 2283376);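 further: actives lower the bound radioligand signal below the DMSO level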
# Method in brief: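 Using rat forebrain membranes, specific radioligand binding to VMAT2 was measured by filtration and scintillation counting after 1 hour. Chemicals screened at 25 uM in duplicate, actives retested in concentration series, DMSO baseline.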
# [19] = target: human Matrix Metalloproteinase-1 (MMP1), MMP1 (gene 4312) (UniProt P03956); experiment: NVS_ENZ_hMMP1: NovaScreen (NVS) Enzymatic Assay for human Matrix Metalloproteinase-1 (MMP1) (AID 2283181)
# Method in brief: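 Cell-free fluorescent substrate assay of human MMP1, read after 1 h. A single 25 uM duplicate screen was followed by concentration series to a maximum of 50 uM for actives meeting threshold; inhibition analysed against DMSO baseline.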
# [20] = tested on: rat Monoamine Oxidase, MAO-A, Peripheral (MAOAP), gene 29253; experiment: NVS_ENZ_rMAOAP: NovaScreen (NVS) Enzymatic Assay for rat Monoamine Oxidase, MAO-A, Peripheral (MAOAP) (AID 2283237)
# Method in brief: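 Scintillation counting tracked MAO-A activity in a cell-free rat liver mitochondrial membrane prep, read 1.17 hours after compound addition. Single-point duplicate testing at 25 uM preceded concentration-response follow-up; activity was fitted relative to DMSO.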
# [21] = target: human Caspase 2 (CASP2), CASP2 (gene 835) (UniProt P42575); experiment: NVS_ENZ_hCASP2: NovaScreen (NVS) Enzymatic Assay for human Caspase 2 (CASP2) (AID 2283135)
# Method in brief: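 Single-point duplicate testing at 25 uM preceded concentration series topping at 50 uM. Activity of the recombinant E. coli-derived protease was followed by fluorescent substrate cleavage 1 h post-dosing, relative to DMSO.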
# [22] = tested on: rat Monoamine Oxidase, MAO-A, Central (MAOAC), gene 29253; experiment: NVS_ENZ_rMAOAC: NovaScreen (NVS) Enzymatic Assay for rat Monoamine Oxidase, MAO-A, Central (MAOAC) (AID 2283243);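 further: potency refers to inhibition seen as signal drop below DMSO baseline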
# Method in brief: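 Scintillation read-out of MAO-A activity in rat brain lysate, 1.5 h post-dosing. Primary single-concentration screen: 25 uM, duplicate; actives re-tested in concentration series. DMSO = negative control/baseline.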
smiles,measurement,setting,value
O=C(OCCCCCOC(=O)c1ccccc1)c1ccccc1,outcome,[1],inactive
same,outcome,[2],inactive
same,outcome,[3],inactive
same,outcome,PPP2CA (gene 5515),inactive
same,outcome,[4],inactive
same,outcome,[5],inactive
same,outcome,[6],inactive
same,outcome,[7],inactive
Cc1[nH]nc2c1N=C(c1ccccc1Cl)c1cc([N+](=O)[O-])ccc1N2,AC50,[1],0.00702 µM (active)
same,outcome,[8],inactive
same,AC50,[9],41.4 µM (active)
same,AC50,[3],9.53 µM (active)
same,outcome,[10],inactive
same,AC50,[11],2.29 µM (active)
CCCC(CCC)C(=O)O,outcome,[1],inactive
same,outcome,[2],inactive
same,outcome,[9],inactive
same,outcome,[12],inactive
same,outcome,[3],inactive
same,outcome,[4],inactive
same,outcome,[5],inactive
same,outcome,[10],inactive
same,outcome,[13],inactive
Cc1nc(-c2ccccn2)ncc1C(=O)Nn1cc(C)c2cc(F)ccc21,outcome,[1],inactive
same,outcome,[14],inactive
same,outcome,[9],inactive
same,outcome,[15],inactive
same,outcome,[16],inactive
same,outcome,[3],inactive
same,outcome,PPP2CA (gene 5515),inactive
same,outcome,[4],inactive
same,outcome,[10],inactive
C[Si]1(C)O[Si](C)(C)O[Si](C)(C)O[Si](C)(C)O1,outcome,[17],inactive
same,outcome,[15],inactive
same,outcome,[10],inactive
same,outcome,[13],inactive
same,outcome,[18],inactive
O=S1(=O)CCCO1,outcome,[1],inactive
CN(C)c1ccc(Cc2ccc(N(C)C)cc2)cc1,outcome,[1],inactive
CC(C)c1ccc(C(=O)N=C(N)N)cc1S(C)(=O)=O,outcome,[1],inactive
same,outcome,[10],inactive
O=C(O)c1[nH]n(-c2ccc(S(=O)(=O)O)cc2)c(=O)c1N=Nc1ccc(S(=O)(=O)O)cc1,outcome,[17],inactive
same,outcome,[2],inactive
same,outcome,[4],inactive
FC(F)(F)C(F)(F)C(F)(F)C(F)(F)C(F)(F)C(F)(F)CCI,outcome,[1],inactive
same,outcome,[2],inactive
same,outcome,[19],inactive
same,outcome,[3],inactive
same,outcome,[4],inactive
same,outcome,[5],inactive
same,outcome,[6],inactive
same,outcome,[10],inactive
O=C(O)C1(C(=O)Nc2ccc(Cl)cc2Cl)CC1,AC50,[1],16.3 µM (active)
same,AC50,[9],18.3 µM (active)
same,AC50,[4],3.91 µM (active)
same,AC50,[5],10.1 µM (active)
same,outcome,[10],inactive
c1ccc2ccccc2c1,outcome,[1],inactive
same,outcome,[15],inactive
same,outcome,[3],inactive
same,outcome,[4],inactive
O=C(O)CC(O)C(=O)O (stereo unspecified),outcome,[1],inactive
same,outcome,[5],inactive
same,outcome,[20],inactive
CCN(Cc1cccc(S(=O)(=O)O)c1)c1ccc(C(=C2C=CC(=[N+](CC)Cc3cccc(S(=O)(=O)O)c3)C=C2)c2ccccc2S(=O)(=O)[O-])cc1,outcome,[17],inactive
same,AC50,[2],12.1 µM (active)
same,outcome,PPP2CA (gene 5515),inactive
CCOC(=O)c1ccc(O)cc1,outcome,[21],inactive
same,outcome,[9],inactive
O=C(O)c1cc(N=Nc2ccc(S(=O)(=O)Nc3ccccn3)cc2)ccc1O,outcome,[1],inactive
same,AC50,[2],3.95 µM (active)
same,outcome,[9],inactive
same,outcome,[5],inactive
same,outcome,[6],inactive
same,outcome,[10],inactive
same,outcome,[22],inactive
